According to PubChem BioAssay (NCATS):
Results filed as inconclusive are left out. Calls of active or inactive are those of the source. Unless noted, calls follow the shape of the dose curve; as a rule, active = well fitted curve in either direction with a large enough effect (not every such curve was filed as active); inconclusive = small, poorly fitted or top-dose-only effect, or another doubt; inactive = flat fitted curve, though single readings scatter.

Tests used:
[1] = biological target: Lysosomal acid glucosylceramidase (Homo sapiens) (UniProt P04062); assay: Glucocerebrosidase-p2 (AID 348; in the data active = potency below about 10 µM; also: potency is read from the fitted curve at half-maximal effect); conditions: purified GBA, blue fluorogenic substrate, 40 min
Lysosomal acid glucosylceramidase (Homo sapiens), sequence (P04062 whole entry, looked up): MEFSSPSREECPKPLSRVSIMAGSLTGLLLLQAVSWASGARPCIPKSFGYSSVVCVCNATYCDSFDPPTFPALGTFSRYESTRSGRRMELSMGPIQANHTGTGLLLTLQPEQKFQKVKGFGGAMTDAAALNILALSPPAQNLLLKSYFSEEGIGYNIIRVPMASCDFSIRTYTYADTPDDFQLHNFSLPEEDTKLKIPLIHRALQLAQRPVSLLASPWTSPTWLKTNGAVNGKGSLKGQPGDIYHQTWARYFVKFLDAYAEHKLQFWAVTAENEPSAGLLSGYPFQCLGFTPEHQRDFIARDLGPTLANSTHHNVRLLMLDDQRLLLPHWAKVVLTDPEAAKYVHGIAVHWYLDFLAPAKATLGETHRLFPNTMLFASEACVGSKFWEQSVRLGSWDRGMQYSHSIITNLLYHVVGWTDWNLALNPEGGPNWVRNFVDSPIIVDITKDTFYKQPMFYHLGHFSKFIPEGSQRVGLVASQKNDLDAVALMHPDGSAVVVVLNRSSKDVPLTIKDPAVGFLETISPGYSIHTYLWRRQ
In short: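 Compounds titrated from 0.6 nM upwards against 0.2 nM enzyme in pH 5.9 citric acid/KH2PO4, taurocholate, tween-20; blue fluorogenic substrate 80 uM, 40 min room temperature, stopped and read Ex 365/Em 440 for AC50.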

[2] = AP1 Signaling Pathway (AID 357); conditions: ME-180 AP-1-bla reporter, EGF-induced, beta-lactamase ratio, 5 h; at 7.69 µM (top of the series) unless noted;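 also: ME-180 reporter cells stimulated with EGF at its EC50 level; % is scaled to controls: 0 for no effect and ±100 for the full control effect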
In short: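 AP-1-bla ME-180 cells, Opti-MEM + 0.5% dialyzed FBS, plated overnight 37 °C. Cpd titration + EC50 EGF, 5 h 37 °C. CCF4 2.5 h RT; ex 405, em 460/530 ratio → %activity, AC50.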

[3] = biological target: Cytochrome P450 1A2 (Homo sapiens) (UniProt P05177); assay: p450-cyp1a2 (AID 410; calls by dose curve; also: potency is read from the fitted curve at half-maximal effect;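 as to activity change, negative = inhibition: -100% = full effect of reference inhibitor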); conditions: recombinant CYP1A2, luciferin-ME demethylation, luminescence; series mostly up to 57 µM
Cytochrome P450 1A2 (Homo sapiens), sequence (P05177 whole entry, looked up): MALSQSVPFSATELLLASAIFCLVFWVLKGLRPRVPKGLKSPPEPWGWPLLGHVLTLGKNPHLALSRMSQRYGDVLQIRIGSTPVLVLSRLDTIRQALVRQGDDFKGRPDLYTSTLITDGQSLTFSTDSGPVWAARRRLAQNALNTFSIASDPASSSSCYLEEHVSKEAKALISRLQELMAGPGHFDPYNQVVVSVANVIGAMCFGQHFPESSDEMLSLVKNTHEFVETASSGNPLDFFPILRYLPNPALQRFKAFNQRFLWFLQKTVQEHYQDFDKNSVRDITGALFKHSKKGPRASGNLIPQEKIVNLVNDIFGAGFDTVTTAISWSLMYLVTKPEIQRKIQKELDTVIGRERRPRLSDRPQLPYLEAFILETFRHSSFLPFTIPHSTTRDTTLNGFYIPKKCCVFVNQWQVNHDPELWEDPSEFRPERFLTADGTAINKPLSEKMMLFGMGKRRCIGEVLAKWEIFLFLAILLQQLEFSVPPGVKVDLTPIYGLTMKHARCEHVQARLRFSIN
In short: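 Inhibition was calculated relative to 57 uM furafylline (full inhibition). The reaction used human CYP1A2 at 20nM with Luciferin-ME at its Km, 100uM, driven by an NADPH-regenerating system for 60 min at room temperature.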

[4] = NFAT Signaling Pathway (AID 444); conditions: Jurkat NFAT-bla M1, carbachol, beta-lactamase ratio, 5 h; at 7.69 µM (top of the series) unless noted;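 also: carbachol stimulus at about its EC50 of 1 µM final; % is scaled to controls: 0 for no effect and ±100 for the full control effect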
In short: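 Read-out: CCF4 FRET ratio (460 nm/530 nm) after 1 h RT dye loading, used for %activity and AC50 from titration series. Cells: Jurkat NFAT-β-lactamase/M1 line, treated with compound plus 1 uM carbachol for 5 h, 37 °C.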

[5] = Stat Signaling Pathway (AID 446); conditions: ME-180 SIE beta-lactamase reporter, IL-6 stimulated, 5 h; at 7.69 µM (top of the series) unless noted;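 also: ME-180 cervical cancer cells given 40 pM IL-6 alongside compound; SIE-controlled beta-lactamase reporter measured as 460/530 nm FRET emission ratio; % is scaled to controls: 0 for no effect and ±100 for the full control effect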
In short: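 Reporter line: ME-180 cervical carcinoma, SIE-beta-lactamase. Treatment: compound with 40 pM IL-6, 5 hrs, 37 C, in low-serum OPTI-MEM with 10 mM HEPES pH 7.3. Detection: 460/530 nm fluorescence.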

[6] = biological target: Glucocorticoid receptor (Homo sapiens) (UniProt P04150); assay: GR-GFP Redistribution (AID 450;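 active = compounds whose dose series gives a full or clear partial fitted curve of increased nuclear translocation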; also: potency is read from the fitted curve at half-maximal effect); conditions: U2OS GR-GFP nuclear translocation, laser cytometry, 2 h
Glucocorticoid receptor (Homo sapiens), sequence (P04150 whole entry, looked up, the tested form may be a part): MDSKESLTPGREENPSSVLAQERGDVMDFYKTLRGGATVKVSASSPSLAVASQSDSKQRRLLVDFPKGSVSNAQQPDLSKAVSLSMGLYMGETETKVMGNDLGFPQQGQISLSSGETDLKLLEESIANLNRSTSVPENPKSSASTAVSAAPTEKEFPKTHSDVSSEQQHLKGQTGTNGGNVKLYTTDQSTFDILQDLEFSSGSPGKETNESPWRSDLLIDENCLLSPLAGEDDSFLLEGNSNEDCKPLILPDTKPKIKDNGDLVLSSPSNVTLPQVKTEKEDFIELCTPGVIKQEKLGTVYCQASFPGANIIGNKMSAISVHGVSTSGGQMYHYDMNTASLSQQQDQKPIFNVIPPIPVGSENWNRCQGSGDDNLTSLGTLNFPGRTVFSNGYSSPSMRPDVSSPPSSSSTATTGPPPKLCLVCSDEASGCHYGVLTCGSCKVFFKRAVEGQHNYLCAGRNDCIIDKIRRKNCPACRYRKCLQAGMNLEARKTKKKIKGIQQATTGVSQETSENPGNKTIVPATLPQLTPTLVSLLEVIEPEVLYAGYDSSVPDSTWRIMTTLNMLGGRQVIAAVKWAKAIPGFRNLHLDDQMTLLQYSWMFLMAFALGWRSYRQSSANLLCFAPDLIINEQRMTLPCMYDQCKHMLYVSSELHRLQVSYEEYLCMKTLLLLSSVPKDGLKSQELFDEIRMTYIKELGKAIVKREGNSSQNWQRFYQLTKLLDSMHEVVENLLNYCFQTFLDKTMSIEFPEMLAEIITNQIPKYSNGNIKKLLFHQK

[7] = biological target: Glucocorticoid receptor (Homo sapiens) (UniProt P04150); assay: GR-EFC Redistribution (AID 451; calls by dose curve; also: potency is read from the fitted curve at half-maximal effect); conditions: CHO-K1 GR-EFC translocation, beta-gal luminescence, 2 h
In short: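 Translocation of GR-ED fusion to nuclear EA restores b-gal, read by luminescence after 1 h room-temperature detection. Engineered CHO-K1 biosensor cells, 1,000/well, exposed 2 h at 37 C to titrations up to 46 uM final.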

[8] = biological target: Mitogen-activated protein kinase 10 (Mus musculus) (UniProt Q61831); assay: JNK3 AlphaScreen Assay (AID 530); conditions: JNK3 lysate, c-Jun phosphorylation; series mostly up to 57.1 µM;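 also: kinase came from lysate of stimulated human HepG2 cells; signal reports phosphorylation of biotinylated GST-cJun 1-79 at Ser73 with 10 µM ATP; % is scaled to controls: 0 for no effect and ±100 for the full control effect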
In short: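 Room-temperature AlphaScreen kinase assay; pre-activated HepG2 lysate as JNK3 source, biotin-GST-cJun(1-79) substrate, 10 uM ATP, compound 15 min preincubation.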

[9] = biological target: Cytochrome P450 3A4 (Homo sapiens) (UniProt P08684); assay: qHTS Assay for Activators of Cytochrome P450 3A4 (AID 885; active = well fitted curve in the direction sought with a large enough effect; an effect the other way counts as inactive or inconclusive; also: nearly all actives have a fitted effect of over 65% in size); conditions: recombinant CYP3A4, Luciferin-PPXE luminescence, 60 min; series mostly up to 57.1 µM
Cytochrome P450 3A4 (Homo sapiens), sequence (P08684 whole entry, looked up): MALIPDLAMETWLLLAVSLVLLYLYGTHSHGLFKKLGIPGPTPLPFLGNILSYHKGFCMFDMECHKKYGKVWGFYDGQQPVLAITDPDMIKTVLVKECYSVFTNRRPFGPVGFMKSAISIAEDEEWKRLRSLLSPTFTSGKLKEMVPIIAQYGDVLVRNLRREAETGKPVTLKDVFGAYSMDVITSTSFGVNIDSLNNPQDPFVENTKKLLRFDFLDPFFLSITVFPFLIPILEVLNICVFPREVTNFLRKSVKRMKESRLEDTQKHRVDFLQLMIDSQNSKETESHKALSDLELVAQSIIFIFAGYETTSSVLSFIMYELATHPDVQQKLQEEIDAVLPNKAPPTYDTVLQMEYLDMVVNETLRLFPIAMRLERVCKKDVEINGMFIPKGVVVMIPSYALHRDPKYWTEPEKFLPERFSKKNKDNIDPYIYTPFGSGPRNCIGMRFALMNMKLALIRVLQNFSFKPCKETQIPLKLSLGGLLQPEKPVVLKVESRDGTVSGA
In short: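 Signal was normalized against complete inhibition by 57 uM ketoconazole. The reaction used 20nM CYP3A4 with 25uM Luciferin-PPXE, 10-min compound preincubation and a 60-min NADPH-supported step at RT.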

[10] = qHTS Assay for Identification of Small Molecule Agonists for Hypoxia Response Element Signaling Pathway (AID 914; active = well fitted activation curve with a large enough effect in the signal ratio, with a control signal flat, not every such curve was filed as active; the % refers to the signal ratio; also: % of control where 0% means no effect); conditions: ME-180 (cervical carcinoma) HRE-bla reporter, beta-lactamase ratio, CoCl2, 17 h; activation: hits give high values
In short: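 AC50 values come from titration-series %Activity, taken as the 460/530nm ratio of CCF4 fluorescence (excitation 405nm). CellSensor HRE-bla ME-180 cells were treated 17 hours at 37 C with compound plus an EC50 level of CoCl2.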

[11] = Confirmation and Secondary Assay for Modulators of Hemoglobin Beta Chain Splicing at IVS2 705 locus (AID 930; active = well fitted curve in the direction sought with a large enough effect; an effect the other way counts as inactive or inconclusive;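 also: HeLa cells stably expressing the EGFP-705 splicing reporter; % of control where 0% means no effect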); conditions: HeLa EGFP-705 splicing reporter, GFP fluorescence, 48 h; series mostly up to 38.3 µM
In short: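 Restored EGFP fluorescence after 2-day compound exposure reports splicing correction in IVS2-705 EGFP reporter HeLa cells; positive control was 500 nM splice-blocking PNA oligo. Signal measured as well total peak GFP intensity (488 nm excitation).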

[12] = Primary qHTS for small molecule stabilizers of the endoplasmic reticulum resident proteome: Secreted ER Calcium Modulated Protein (SERCaMP) assay (AID 1508630; active = well fitted curve in the direction sought with a large enough effect; an effect the other way counts as inactive or inconclusive; also: % is scaled to controls: 0 for no effect and ±100 for the full control effect); conditions: SH-SY5Y GLuc-SERCaMP (Gaussia luciferase released on ER calcium loss) secretion, thapsigargin, luminescence; series mostly up to 38.4 µM
In short: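 GLuc-SERCaMP-expressing SH-SY5Y cells, pretreated 16 h with compound, are challenged with thapsigargin to empty ER calcium stores; after 4 h, coelenterazine is added directly to the medium and luminescence is imaged.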

[13] = biological target: 3',5'-cyclic-AMP phosphodiesterase 4B (Homo sapiens) (UniProt Q07343); assay: qHTS Assay for Inhibitors of PDE-IV (AID 607; active = well fitted activation curve with a large enough effect in the main read-out, with a control signal flat, not every such curve was filed as active; also: % of control where 0% means no effect); conditions: HEK293 ACTOne CNG channel cells, membrane potential fluorescence; series mostly up to 22.9 µM
3',5'-cyclic-AMP phosphodiesterase 4B (Homo sapiens), sequence (Q07343 whole entry, looked up): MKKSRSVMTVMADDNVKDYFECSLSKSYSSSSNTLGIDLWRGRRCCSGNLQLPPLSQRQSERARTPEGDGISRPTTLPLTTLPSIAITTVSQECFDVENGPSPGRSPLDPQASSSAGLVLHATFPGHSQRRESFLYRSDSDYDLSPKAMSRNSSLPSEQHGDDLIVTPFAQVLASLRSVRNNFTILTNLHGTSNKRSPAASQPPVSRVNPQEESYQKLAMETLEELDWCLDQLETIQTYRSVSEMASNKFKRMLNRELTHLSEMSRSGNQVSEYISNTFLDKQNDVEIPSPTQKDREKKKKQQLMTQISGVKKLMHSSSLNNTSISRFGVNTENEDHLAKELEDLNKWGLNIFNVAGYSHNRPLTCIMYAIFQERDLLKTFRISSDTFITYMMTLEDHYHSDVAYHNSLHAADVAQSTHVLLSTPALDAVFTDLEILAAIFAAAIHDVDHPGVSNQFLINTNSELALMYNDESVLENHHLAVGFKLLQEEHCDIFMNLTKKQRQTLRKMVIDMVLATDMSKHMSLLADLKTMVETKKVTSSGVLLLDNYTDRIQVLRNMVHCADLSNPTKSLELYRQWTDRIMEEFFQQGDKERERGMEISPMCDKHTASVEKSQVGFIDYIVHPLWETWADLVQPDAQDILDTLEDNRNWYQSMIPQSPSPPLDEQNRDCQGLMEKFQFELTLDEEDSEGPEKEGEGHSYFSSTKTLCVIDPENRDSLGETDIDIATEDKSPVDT
In short: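 Cell-based read-out of cAMP via a modified cyclic nucleotide-gated channel and membrane potential dye (535/590 nm) in HEK293 cells expressing PDE4 endogenously. Compounds tested up to 22.9 uM final; 100 uM RO 20-1724 reference.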

[14] = Confirmation and Secondary Assay for Modulators of Hemoglobin Beta Chain Splicing at IVS2 654 locus (AID 910; active = well fitted curve in the direction sought with a large enough effect; an effect the other way counts as inactive or inconclusive;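 also: HeLa cells stably carrying EGFP split by mutant beta-globin IVS2-654 intron; per-well total GFP intensity by laser scanning cytometry after 2-day treatment; % of control where 0% means no effect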); conditions: HeLa EGFP-654 splicing reporter, GFP fluorescence, 48 h; series mostly up to 38.3 µM
In short: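 Readout: per-well total peak green fluorescence (488 nm ex, 500–520 nm em) from objects 5–250 µm, reflecting correct splicing of an EGFP-654 reporter. Compounds were applied for 2 days at 37 °C to overnight-plated HeLa EGFP-654 cells; controls were DMSO and 500 nM IVS2-654 PNA.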

[15] = biological target: Ubiquitin carboxyl-terminal hydrolase 1 (Homo sapiens) (UniProt O94782); assay: Inhibitors of USP1/UAF1: Pilot qHTS (AID 504865; active = well fitted curve in the direction sought with a large enough effect; an effect the other way counts as inactive or inconclusive;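 also: rhodamine fluorescence freed from ubiquitin-rhodamine substrate followed over time; top concentration of the series differs between compounds; % is scaled to controls: 0 for no effect and ±100 for the full control effect; nearly all actives have a fitted effect of over 35% in size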); conditions: purified USP1/UAF1, Ub-rhodamine cleavage fluorescence; series mostly up to 54.9 µM
Ubiquitin carboxyl-terminal hydrolase 1 (Homo sapiens), sequence (O94782 whole entry, looked up): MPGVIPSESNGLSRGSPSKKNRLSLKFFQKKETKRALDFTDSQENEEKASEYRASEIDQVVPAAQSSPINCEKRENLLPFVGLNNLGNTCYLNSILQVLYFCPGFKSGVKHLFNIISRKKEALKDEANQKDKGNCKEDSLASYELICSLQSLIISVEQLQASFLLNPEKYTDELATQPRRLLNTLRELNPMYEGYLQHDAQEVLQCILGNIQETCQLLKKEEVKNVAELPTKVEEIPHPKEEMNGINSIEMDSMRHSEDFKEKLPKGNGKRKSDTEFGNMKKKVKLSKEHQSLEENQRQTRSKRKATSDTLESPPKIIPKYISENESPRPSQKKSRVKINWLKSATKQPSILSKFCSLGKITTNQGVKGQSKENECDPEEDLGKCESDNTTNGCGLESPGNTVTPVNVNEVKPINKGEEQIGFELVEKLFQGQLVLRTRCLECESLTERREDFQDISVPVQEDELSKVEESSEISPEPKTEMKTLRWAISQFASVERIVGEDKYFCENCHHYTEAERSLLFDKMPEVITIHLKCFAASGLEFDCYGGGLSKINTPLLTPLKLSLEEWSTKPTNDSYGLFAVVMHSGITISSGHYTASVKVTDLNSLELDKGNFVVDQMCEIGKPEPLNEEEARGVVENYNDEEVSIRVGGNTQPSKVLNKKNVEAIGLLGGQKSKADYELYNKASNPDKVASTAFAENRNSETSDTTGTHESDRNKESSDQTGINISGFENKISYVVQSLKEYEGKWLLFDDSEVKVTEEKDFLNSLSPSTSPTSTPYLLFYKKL
In short: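 USP1/UAF1 complex (1nM) preincubated with compound 15 min at room temperature, then Ub-Rho substrate (150nM final) added. Fluorescence read kinetically at 480/540 nm, 6 reads every 60 seconds. Buffer: 50mM HEPES pH 7.8, 0.5mM EDTA, 0.1 mg/ml BSA, 1mM TCEP, 0.01% Tween-20.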

CN1CCN(c2ccnc(-c3cccc(NS(C)(=O)=O)c3)n2)CC1
inactive: Potency [1] > 11.4 µM | activity change, negative = inhibition [2] -6.86% | activity change, negative = inhibition [4] -9.78% | activity, negative = inhibition [5] 7.5% | Potency [6] > 46 µM | Potency [7] > 46 µM | Potency [8] | Potency [9] | activation [10] 0.356% | outcome [11] | outcome [12]
active: Potency [3] 12.6 µM

CC(=O)N1CCC2(CC1)CCN(c1ccccn1)CC2
inactive: Potency [1] > 11.4 µM | activity change, negative = inhibition [2] 1.64% | Potency [3] | activity change, negative = inhibition [4] -29.8% | activity, negative = inhibition [5] 6.98% | Potency [7] > 46 µM | Potency [8] | Potency [13] | outcome [12]

O=C(c1cnccn1)N1CCC2(CC1)CN(Cc1nccs1)C2
inactive: Potency [1] > 11.4 µM | activity change, negative = inhibition [2] -5.34% | Potency [3] | activity change, negative = inhibition [4] -5.05% | activity, negative = inhibition [5] -2.27% | Potency [7] > 46 µM | Potency [8] | Potency [13] | outcome [12]

CS(=O)(=O)N1CCC[C@@]2(CCN(c3ncccn3)C2)C1
inactive: Potency [1] > 11.4 µM | activity change, negative = inhibition [2] -9.3% | Potency [3] | activity change, negative = inhibition [4] 16.2% | activity, negative = inhibition [5] -19.8% | Potency [7] > 46 µM | Potency [8] | Potency [13] | outcome [12]

COCC(=O)N1CCC2(CCCN(C(=O)Nc3ccccc3)C2)CC1
inactive: Potency [1] > 11.4 µM | activity change, negative = inhibition [2] -1.58% | Potency [3] | activity change, negative = inhibition [4] 13.8% | activity, negative = inhibition [5] 3.14% | Potency [7] > 46 µM | Potency [8] | Potency [13] | outcome [12]

O=C(c1cccc(F)c1)N1CCC2(CCCN(c3ccc(-c4ccccc4)cc3)C2)CC1
active: Potency [3] 15.8 µM
inactive: Potency [1] > 11.4 µM | activity change, negative = inhibition [2] 6.64% | activity change, negative = inhibition [4] -3.55% | activity, negative = inhibition [5] 1.09% | Potency [7] > 46 µM | Potency [8] | Potency [13] | outcome [12]

O=C(Nc1ccccc1)N1CC2(CCN(C(=O)c3cnccn3)CC2)C1
inactive: Potency [1] > 11.4 µM | activity change, negative = inhibition [2] -11.2% | activity change, negative = inhibition [4] 4.45% | activity, negative = inhibition [5] 2.96% | Potency [7] > 46 µM | Potency [8] | Potency [13] | outcome [12]
active: Potency [3] 20 µM

COCC(=O)N1CCC2(CC1)CN(Cc1ccccc1OC)C2
inactive: Potency [1] > 11.4 µM | activity change, negative = inhibition [2] -2.68% | Potency [3] | activity change, negative = inhibition [4] 9.66% | activity, negative = inhibition [5] 14.6% | Potency [7] > 46 µM | Potency [8] | Potency [13] | outcome [12]

Cc1noc(C)c1C(=O)N1CCC2(CCN(Cc3nccs3)CC2)CC1
inactive: Potency [1] > 11.4 µM | activity change, negative = inhibition [2] 11.4% | activity change, negative = inhibition [4] -0.611% | activity, negative = inhibition [5] 11.5% | Potency [7] > 46 µM | Potency [8] | Potency [13] | outcome [12]
active: Potency [3] 12.6 µM

COc1ccc(-n2c(=O)c(-c3ccc(Cl)cc3)nc3cncnc32)cc1
active: Potency [3] 5.01 µM
inactive: Potency [1] > 11.4 µM | activity change, negative = inhibition [2] -19.6% | activity change, negative = inhibition [4] -2.56% | activity, negative = inhibition [5] -6.47% | Potency [6] > 9.22 µM | Potency [7] > 46 µM | Potency [8] | Potency [9] | outcome [12]

COc1ccc(NC(=O)N2CC3(CCN(C(=O)c4cnccn4)CC3)C2)cc1
inactive: Potency [1] > 11.4 µM | activity change, negative = inhibition [2] 0.0652% | Potency [3] | activity change, negative = inhibition [4] 15.4% | activity, negative = inhibition [5] 4.6% | Potency [7] > 46 µM | Potency [8] | Potency [13] | outcome [12]

O=c1c(-c2cccc(F)c2)nc2cncnc2n1-c1ccccc1
inactive: Potency [1] > 11.4 µM | activity change, negative = inhibition [2] -10.3% | activity change, negative = inhibition [4] -2.26% | activity, negative = inhibition [5] -2.29% | Potency [6] > 9.22 µM | Potency [7] > 46 µM | Potency [8] | Potency [9] | outcome [12]
active: Potency [3] 10 µM

CN(C)C(=O)c1ccc(-c2nccc(NCc3cccnc3)n2)cc1
active: Potency [3] 15.8 µM
inactive: Potency [1] > 11.4 µM | activity change, negative = inhibition [2] -3.36% | activity change, negative = inhibition [4] 3.73% | activity, negative = inhibition [5] 2.62% | Potency [7] > 46 µM | Potency [8] | Potency [13] | Potency [9] | Potency [14] | outcome [11] | Potency [15] | outcome [12]

O=C(c1cnccn1)N1CCC2(CCCN(c3ncccn3)C2)CC1
inactive: Potency [1] > 11.4 µM | activity change, negative = inhibition [2] -8.6% | Potency [3] | activity change, negative = inhibition [4] 13.2% | activity, negative = inhibition [5] -0.387% | Potency [7] > 46 µM | Potency [8] | Potency [13] | outcome [12]

COc1ccc(C(=O)N2CCC3(CCCN(C)C3)CC2)cc1
inactive: Potency [1] > 11.4 µM | activity change, negative = inhibition [2] 2.83% | Potency [3] | activity change, negative = inhibition [4] 0.644% | activity, negative = inhibition [5] -7.5% | Potency [7] > 46 µM | Potency [8] | Potency [13] | outcome [12]

COC(=O)N1CCC2(CC1)CN(C(=O)Nc1ccc(OC)cc1)C2
inactive: Potency [1] > 11.4 µM | activity change, negative = inhibition [2] -27.1% | Potency [3] | activity change, negative = inhibition [4] 14.1% | activity, negative = inhibition [5] -0.967% | Potency [7] > 46 µM | Potency [8] | Potency [13] | outcome [12]
